# Measured values from PubChem BioAssay (NCATS).
# Values joined by “and” are separate entries in the source; they are usually repeats but may differ in a detail not shown here. Equal values may be shown once. Inconclusive results are not listed. Active and inactive are the calls of the source. Calls come from the whole dose curve; as a rule, active = well fitted cell-killing curve with a large enough effect; inconclusive = small, poorly fitted or top-dose-only effect, or effect the other way; inactive = no such curve, though single readings can be large or run the other way.
# Assay: Viability qHTS for spleen associated tyrosine kinase inhibitor (SYKi) naive MV4-11 cells (AID 1963823); note: nearly all actives have a fitted effect of over 40% in size
# Conditions: MV4-11 AML viability, CellTiter-Glo luminescence, 72 h; series mostly up to 45 µM
# Method in brief: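 Read-out: CellTiter-Glo luminescence. Exposure: 72 hr, 37 C, 5% CO2, 95% humidity. Cells: MV4-11 without SYK inhibitor history, 500/well, qHTS format.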
# Potency is the fitted concentration of half-maximal effect.
row,Compound,Potency
1,C[C@H](NC(=O)/C(C#N)=C/c1cccc(Br)n1)c1ccccc1,3.72 µM (active)
2,COC(=O)C1=C(C)NC(C)=C(C(=O)OC)C1c1ccccc1[N+](=O)[O-],13.3 µM (active)
3,NS(=O)(=O)OC[C@@H]1C[C@@H](n2ccc3c(N[C@H]4CCc5ccccc54)ncnc32)C[C@@H]1O,103 nM (active) and 164 nM (active)
4,Oc1ccc(O)cc1,11.9 µM (active)
5,CC(=O)C1CCC2C3CCC4=CC(=O)CCC4(C)C3CCC12C (stereo unspecified),16.6 µM (active)
6,Nc1ccc(C(=O)NCC(=O)O)cc1,inactive
7,CCCCCCCCCCCC[N+](C)(C)Cc1ccccc1,6.68 µM (active)

# Assay: Viability qHTS for spleen associated tyrosine kinase inhibitor (SYKi) drug resistant MV4-11 cells (AID 1963824); note: nearly all actives have a fitted effect of over 35% in size
# Conditions: SYKi-resistant MV4-11 viability, CellTiter-Glo, 72 h; series mostly up to 45 µM
# Method in brief: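 SYK-inhibitor-resistant MV4-11 AML cells were seeded at 500 per well onto compound and cultured 72 hours (37 °C, 5% CO2). CellTiter-Glo was then added, and after 10 min at room temperature, luminescence gave viability.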
row,Compound,Potency
1,O=S(=O)(c1cccc2c(I)cccc12)N1CCCNCC1,16.4 µM (active)
2,N#Cc1ccc(-c2c(-c3ncn[nH]3)sc(N3CCOCC3)c2C#N)c(F)c1,2.06 µM (active) and 5.9 µM (active)
3,CCOC(=O)c1ccc(N)cc1,inactive
4,CCCCNc1ncc2c(-c3ccc(CN4CCN(C)CC4)cc3)cn(C3CCC(O)CC3)c2n1 (stereo unspecified),11.6 nM (active) and 20.9 nM (active)
5,CCCS(=O)(=O)c1nc(NC2CC2)cc(-c2ccc3c(ccn3C3CC(C)(C)NC(C)(C)C3)c2)n1,1.11 µM (active)
6,COC1(c2sc3c(N4CCOCC4)nc(-c4cnc(N)nc4)nc3c2C)COC1,0.411 µM (active)
7,CCS(=O)(=O)CCn1c([N+](=O)[O-])cnc1C,inactive
8,CCCC(CCC)C(=O)Nc1ccn([C@@H]2O[C@H](CO)[C@@H](O)C2(F)F)c(=O)n1,0.58 µM (active)
9,CNC(=O)Cn1cc(-c2ccc3c(c2)C(F)CC32NC(=O)N(CC(=O)N(Cc3ccc(F)cc3)C(C)C(F)(F)F)C2=O)cn1 (stereo unspecified),0.166 µM (active)
10,O=C(O)CCCC[C@@H]1SC[C@@H]2NC(=O)N[C@@H]21,inactive
11,O=C(Nc1ncc(SCCN2CCCC2)s1)[C@]1(c2ccc(S(=O)(=O)C3CC3)cc2)C[C@H]1C1CCCCC1,8.33 µM (active)
12,CC#C[C@@H](CC(=O)O)c1ccc(OCc2cccc(-c3ccc(C(F)(F)F)cc3)c2)cc1,16.6 µM (active)
13,Cc1c[nH]c(/C=C2\C(=O)Nc3ccccc32)c1CCC(=O)O,1.16 µM (active) and 1.32 µM (active)
14,Nc1cc(-c2ccncc2)c[nH]c1=O,inactive
15,COc1cc(C(=O)NC2CCCNC2)cc(OC)c1OC (stereo unspecified),inactive
16,COC(=O)C1=C(C)NC(C)=C(C(=O)O[C@@H]2CCCN(Cc3ccccc3)C2)[C@@H]1c1cccc([N+](=O)[O-])c1,15 µM (active) and 13 µM (active)
17,CCN(CC)CCOc1ccc(/C(=C(\Cl)c2ccccc2)c2ccccc2)cc1,10.6 µM (active) and 10.3 µM (active)
18,CN(C)/C(N)=N/C(=N)N,inactive
19,CCCCCCCCCCOCC(O)CN (stereo unspecified),26.6 µM (active)
20,C[C@@H]1C[C@H](N)C[C@H](c2ccncc2NC(=O)c2ccc(F)c(-c3c(F)cccc3F)n2)C1,2.63 µM (active)
21,C=CC[C@@H]1/C=C(\C)C[C@H](C)C[C@H](OC)[C@H]2O[C@@](O)(C(=O)C(=O)N3CCCC[C@H]3C(=O)O[C@H](/C(C)=C/[C@@H]3CC[C@@H](O)[C@H](OC)C3)[C@H](C)[C@@H](O)CC1=O)[C@H](C)C[C@@H]2OC,14.8 µM (active)
22,CN(C)Cc1cccc(N=C(c2ccccc2)c2c(O)[nH]c3cc(C(N)=O)ccc23)c1,2.91 µM (active) and 1.18 µM (active)
23,CCOc1cc2ncc(C#N)c(Nc3ccc(OCc4ccccn4)c(Cl)c3)c2cc1NC(=O)/C=C/CN(C)C,224 nM (active) and 525 nM (active)
24,N#C/C(=C\c1ccc(O)c(O)c1)C(=O)NCc1ccccc1,9.2 µM (active) and 16.6 µM (active)
25,CCN1/C(=C/C=C/c2sc3ccccc3[n+]2CC)Sc2ccccc21,0.058 µM (active)
26,CCO[C@@H]1O[C@H](C(COCc2ccccc2)OCc2ccccc2)[C@H](OCc2ccccc2)[C@H]1O (stereo partly specified),11.9 µM (active)
27,Cc1[nH]c(/C=C2\C(=O)Nc3ccc(F)cc32)c(C)c1C(=O)NCCN1CCCC1,73.1 nM (active) and 32.3 nM (active)
28,COc1ccc(S(=O)(=O)N(CCO)c2ccccc2CN(C)C/C=C/c2ccc(Cl)cc2)cc1,4.68 µM (active)
29,CC(=O)c1cc2c(o1)C(=O)c1ccccc1C2=O,1.32 µM (active)
